This passage reports binding signal results from article PMC9911399, “Two distinct binding modes provide the RNA-binding protein RbFox with extraordinary sequence specificity”.

B1: CCGCAUG (DNA:RNA)
RNA: GGGAGACCGGAAUUCAGAUUGUCCCCGCAUGUUAAAUCCCGUCGUAGCCACCA
DNA 1: CAATCTGAATTCCGGTCTCCC
DNA 2: TGGTGGCTACGACGGGATT
B2: GCCAUGU (DNA:RNA)
RNA: B1 RNA with C25G, G27C, C28A, A29U, U30G, G31U
DNA 1: CAATCTGAATTCCGGTCTCCC
DNA 2: TGGTGGCTACGACGGGATT
B3: CCCCGCA (DNA:RNA)
RNA: B1 RNA with G27C, A29G, U30C, G31A
DNA 1: CAATCTGAATTCCGGTCTCCC
DNA 2: TGGTGGCTACGACGGGATT
B4: GCAUGUU (DNA:RNA)
RNA: B1 RNA with C25G, G27A, C28U, A29G, G31U
DNA 1: CAATCTGAATTCCGGTCTCCC
DNA 2: TGGTGGCTACGACGGGATT
B5: GCAUAGU (DNA:RNA)
RNA: B1 RNA with C25G, G27A, C28U, U30G, G31U
DNA 1: CAATCTGAATTCCGGTCTCCC
DNA 2: TGGTGGCTACGACGGGATT
B6: GUUUUUU (DNA:RNA)
RNA: B1 RNA with C25G, C26U, G27U, C28U, A29U, G31U
DNA 1: CAATCTGAATTCCGGTCTCCC
DNA 2: TGGTGGCTACGACGGGATT
B7: CGCAUUG (DNA:RNA)
RNA: B1 RNA with C26G, G27C, C28A, A29U
DNA 1: CAATCTGAATTCCGGTCTCCC
DNA 2: TGGTGGCTACGACGGGATT
B8: CGCAUGU (DNA:RNA)
RNA: B1 RNA with C26G, G27C, C28A, A29U, U30G, G31U
DNA 1: CAATCTGAATTCCGGTCTCCC
DNA 2: TGGTGGCTACGACGGGATT
B9: GCAAUGU (DNA:RNA)
RNA: B1 RNA with C25G, G27A, C28A, A29U, U30G, G31U
DNA 1: CAATCTGAATTCCGGTCTCCC
DNA 2: TGGTGGCTACGACGGGATT
B10: UACUGCC (DNA:RNA)
RNA: GGGAGACCGGAAUUCAGAUUGUCCUACUGCCUUAAAUCCCGUCGUAGCCACCA
DNA 1: CAATCTGAATTCCGGTCTCCC
DNA 2: TGGTGGCTACGACGGGATT
B11: CCGGCAC (DNA:RNA)
RNA: B1 RNA with C28G, A29C, U30A, G31C
DNA 1: CAATCTGAATTCCGGTCTCCC
DNA 2: TGGTGGCTACGACGGGATT
B12: CUGGUGA (DNA:RNA)
RNA: B1 RNA with C26U, C28G, A29U, U30G, G31A
DNA 1: CAATCTGAATTCCGGTCTCCC
DNA 2: TGGTGGCTACGACGGGATT
B13: AGGAGUA (DNA:RNA)
RNA: B1 RNA with C25A, C26G, C28A, A29G, G31A
DNA 1: CAATCTGAATTCCGGTCTCCC
DNA 2: TGGTGGCTACGACGGGATT
B14: UAGUAGU (DNA:RNA)
RNA: B10 RNA with C27G, G29A, C30G, C31U
DNA 1: CAATCTGAATTCCGGTCTCCC
DNA 2: TGGTGGCTACGACGGGATT
B15: UCUCUCG (DNA:RNA)
RNA: B1 RNA with C25U, G27U, A29U, U30C
DNA 1: CAATCTGAATTCCGGTCTCCC
DNA 2: TGGTGGCTACGACGGGATT
B16: ACGUCAA (DNA:RNA)
RNA: B1 RNA with C25A, C28U, A29C, U30A, G31A
DNA 1: CAATCTGAATTCCGGTCTCCC
DNA 2: TGGTGGCTACGACGGGATT
B17: UUCCUAC (DNA:RNA)
RNA: B10 RNA with A26U, U28C, G29U, C30A
DNA 1: CAATCTGAATTCCGGTCTCCC
DNA 2: TGGTGGCTACGACGGGATT
B18: GAAAACG (DNA:RNA)
RNA: B1 RNA with C25G, C26A, G27A, C28A, U30C
DNA 1: CAATCTGAATTCCGGTCTCCC
DNA 2: TGGTGGCTACGACGGGATT
B19: AGGAGGC (DNA:RNA)
RNA: B10 RNA with U25A, A26G, C27G, U28A, C30G
DNA 1: CAATCTGAATTCCGGTCTCCC
DNA 2: TGGTGGCTACGACGGGATT
B20: CACCGGC (DNA:RNA)
RNA: B10 RNA with U25C, U28C, C30G
DNA 1: CAATCTGAATTCCGGTCTCCC
DNA 2: TGGTGGCTACGACGGGATT
B21: GUCCGGC (DNA:RNA)
RNA: B10 RNA with U25G, A26U, U28C, C30G
DNA 1: CAATCTGAATTCCGGTCTCCC
DNA 2: TGGTGGCTACGACGGGATT
B22: GGGCUUG (DNA:RNA)
RNA: B1 RNA with C25G, C26G, A29U
DNA 1: CAATCTGAATTCCGGTCTCCC
DNA 2: TGGTGGCTACGACGGGATT
B23: GGGGGGC (DNA:RNA)
RNA: B10 RNA with U25G, A26G, C27G, U28G, C30G
DNA 1: CAATCTGAATTCCGGTCTCCC
DNA 2: TGGTGGCTACGACGGGATT
B24: CCCCGGC (DNA:RNA)
RNA: B1 RNA with G27C, A29G, U30G, G31C
DNA 1: CAATCTGAATTCCGGTCTCCC
DNA 2: TGGTGGCTACGACGGGATT
B25: GUCGGCU (DNA:RNA)
RNA: B10 RNA with U25G, A26U, U28G, C31U
DNA 1: CAATCTGAATTCCGGTCTCCC
DNA 2: TGGTGGCTACGACGGGATT
B26: AGGCUUG (DNA:RNA)
RNA: B1 RNA with C25A, C26G, A29U
DNA 1: CAATCTGAATTCCGGTCTCCC
DNA 2: TGGTGGCTACGACGGGATT
B27: GGCUUGU (DNA:RNA)
RNA: B10 RNA with U25G, A26G, G29U, C30G, C31U
DNA 1: CAATCTGAATTCCGGTCTCCC
DNA 2: TGGTGGCTACGACGGGATT
B28: GUCGGGC (DNA:RNA)
RNA: B10 RNA with U25G, A26U, U28G, C30G
DNA 1: CAATCTGAATTCCGGTCTCCC
DNA 2: TGGTGGCTACGACGGGATT
B29: CGGCUUG (DNA:RNA)
RNA: B1 RNA with C26G, A29U
DNA 1: CAATCTGAATTCCGGTCTCCC
DNA 2: TGGTGGCTACGACGGGATT
B30: ACCAGGC (DNA:RNA)
RNA: B10 RNA with U25A, A26C, U28A, C30G
DNA 1: CAATCTGAATTCCGGTCTCCC
DNA 2: TGGTGGCTACGACGGGATT
B31: GUGGAAC (DNA:RNA)
RNA: B1 RNA with C25G, C26U, C28G, U30A, G31C
DNA 1: CAATCTGAATTCCGGTCTCCC
DNA 2: TGGTGGCTACGACGGGATT

Numbering of substitutions follows the chain as printed; changes in the protein carry UniProt numbers. The full ranking holds about 16,000 sequences; the median of “ka relative to ugcaugu” is about 0.096, and the highest 2% start at about 0.35. Only a selection was taken, and the highest values are over-represented in it overall.

For the assay, the target named is T1, RBFOX1 RRM RbFoxmut (Fox-RRM*) (Homo sapiens, UniProt Q9NWB1 109-208, R118D;E147R;N151S;E152T).
T1 sequence: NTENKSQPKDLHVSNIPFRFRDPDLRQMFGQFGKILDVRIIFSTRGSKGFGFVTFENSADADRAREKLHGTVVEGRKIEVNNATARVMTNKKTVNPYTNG
The experiment in a line: EMSA; HiTS-Eq, 1 nM pool, 10 min; buffer printed only for the single-RNA assays: 10 mM Tris pH 7.5, 150 mM NaCl, 3.4 mM EDTA, 0.001% NP-40, 30 C. The settings on record: tags: His6 N-terminal (pET28a); label: 5' 32P. The essentials: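 Purified RbFox RRM (wild type or mutant) was equilibrated for 10 min in 50 µL with 1 nM of a 5′-radiolabelled pool of RNA with 7 randomized nucleotides, its flanks annealed to DNA oligonucleotides, across increasing protein concentrations. Free RNA was separated by 8% native PAGE, excised, reverse-transcribed, PCR-barcoded and sequenced on an Illumina HiSeq 2500. Relative association constants came from read-count changes of each variant against the control reaction, normalised to the cognate motif.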
For orientation: A gel shift assay detects complexes by their altered migration in electrophoresis.
As for B1, the binding signal is 1.13 KA relative to UGCAUGU.

In the case of B2, the binding signal was 0.188 KA relative to UGCAUGU.

On to B3, for which the binding signal is 0.118 KA relative to UGCAUGU.

In the case of B4, the binding signal was 0.776 KA relative to UGCAUGU.

Turning to B5, the binding signal was 0.192 KA relative to UGCAUGU.

Take B6: the binding signal is 0.0932 KA relative to UGCAUGU.

Take B7: the binding signal was 0.179 KA relative to UGCAUGU.

On to B8, for which the binding signal was 1.08 KA relative to UGCAUGU.

As for B9, the binding signal was 0.12 KA relative to UGCAUGU.

Consider B10, for which the binding signal was 0.217 KA relative to UGCAUGU.

For the molecule B11, the binding signal was 0.0571 KA relative to UGCAUGU.

For B12, the binding signal is 0.0924 KA relative to UGCAUGU.

Turning to B13, the binding signal was 0.168 KA relative to UGCAUGU.

For B14, the binding signal is 0.121 KA relative to UGCAUGU.

With B15, the binding signal was 0.0757 KA relative to UGCAUGU.

Take B16: the binding signal is 0.0727 KA relative to UGCAUGU.

Turning to B17, the binding signal was 0.0836 KA relative to UGCAUGU.

As to B18, the binding signal was 0.0811 KA relative to UGCAUGU.

For the molecule B19, the binding signal is 0.118 KA relative to UGCAUGU.

As for B20, the binding signal is 0.0862 KA relative to UGCAUGU.

For B21, the binding signal is 0.116 KA relative to UGCAUGU.

Take B22: the binding signal is 0.371 KA relative to UGCAUGU.

As to B23, the binding signal was 0.0893 KA relative to UGCAUGU.

For B24, the binding signal was 0.0573 KA relative to UGCAUGU.

As for B25, the binding signal is 0.116 KA relative to UGCAUGU.

Consider B26, for which the binding signal was 0.388 KA relative to UGCAUGU.

For B27, the binding signal was 0.359 KA relative to UGCAUGU.

For B28, the binding signal was 0.0929 KA relative to UGCAUGU.

As for B29, the binding signal is 0.431 KA relative to UGCAUGU.

Turning to B30, the binding signal is 0.0949 KA relative to UGCAUGU.

For the molecule B31, the binding signal is 0.112 KA relative to UGCAUGU.
